Most compounds without a hit are left out; they make up all but 1.8% or so of the library.
GLP1R cytotox: qHTS of GLP-1 Receptor Inverse Agonists: Cytotox Screen; HEK293 cAMP-luciferase reporter cells, luminescence, 24 h; Potency, µM (highest dose often 38.3 µM), inactives show at the highest dose activity change, negative = inhibition, hits mostly inhibitors; 410,000 compounds, 0.13% hits; AID 624418, 2012;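 further: loss of luciferase light is scored as toxicity; potency means the concentration at half of the fitted maximal effect; on the % scale 0 is the no-effect control and ±100 the full control effect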
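1536-well qHTS counterscreen of the MLSMR; 200 cells/uL, 12 h pre-incubation, 23 nL cpd, 24 h at 37 deg C 5% CO2, luciferase detection reagent, 12 min RT, luminescence. Inhibition = undesired.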
GLP-1R inv ag: qHTS of GLP-1 Receptor Inverse Agonists (Inhibition Mode); Glucagon-like peptide 1 receptor (Homo sapiens), P43220; HEK293 GLP-1R CRE-luciferase, luminescence, 24 h; GLP-1R form is constitutively active; Potency, µM (highest dose often 38.3 µM), for inactives: top-dose activity change, negative = inhibition, actives largely listed as inhibitors; 410,000 compounds, 1.6% hits; further: potency means the concentration at half of the fitted maximal effect; on the % scale 0 is the no-effect control and ±100 the full control effect; nearly all actives have a fitted effect of over 55% in size
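Stable HEK293 clone (constitutively active GLP-1R + cAMP-response luciferase); 200 cells/uL plated, 12 h pre-culture, compound 24 hr, 37 deg C/5% CO2; detection reagent 12 min RT; luminescence.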
TRPML1 blocker: qHTS for Inhibitors of the Human Mucolipin Transient Receptor Potential 1 (TRPML1). Mucolipin-1 (Homo sapiens), Q9GZU1. AID 624415, 2012. TRPML1-inducible cells, Ca2+ dye fluorescence, FDSS; stronger effect = lower value; inhibition of EC80 agonist-evoked calcium signal. activity change, negative = inhibition, % (no concentration beside the values). 390,000 compounds, 0.02% hits; in the data active means activity change below about -50%; inconclusive means between about -30% and that limit;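 further: stimulus is agonist 54-4 at its EC80 concentration; on the % scale 0 is the no-effect control and ±100 the full control effect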
Target sequence (Q9GZU1 whole entry, looked up): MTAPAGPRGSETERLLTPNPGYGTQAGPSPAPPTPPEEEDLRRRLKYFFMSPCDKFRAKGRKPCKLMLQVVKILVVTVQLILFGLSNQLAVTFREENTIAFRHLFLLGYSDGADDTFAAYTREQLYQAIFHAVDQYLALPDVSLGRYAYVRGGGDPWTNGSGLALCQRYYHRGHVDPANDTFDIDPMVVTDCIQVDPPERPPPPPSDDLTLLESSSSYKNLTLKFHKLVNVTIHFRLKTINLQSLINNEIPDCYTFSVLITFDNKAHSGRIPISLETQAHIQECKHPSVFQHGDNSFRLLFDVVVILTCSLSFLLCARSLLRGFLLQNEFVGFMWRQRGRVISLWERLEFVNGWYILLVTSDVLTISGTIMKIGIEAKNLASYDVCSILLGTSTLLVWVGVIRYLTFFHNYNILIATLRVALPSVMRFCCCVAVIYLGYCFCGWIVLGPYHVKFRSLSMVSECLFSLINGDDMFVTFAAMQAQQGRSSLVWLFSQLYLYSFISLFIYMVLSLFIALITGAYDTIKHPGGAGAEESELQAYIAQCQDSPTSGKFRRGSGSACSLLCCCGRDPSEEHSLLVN
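Calcium fluorescence in TRPML1-DL cells induced overnight with Tet: a 110 s read after compound pin addition, then a 110 s antagonist read after challenge with 54-4 at 4 uM final (EC80).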
TRPML1 ag: qHTS for Agonists of the Human Mucolipin Transient Receptor Potential 1 (TRPML1). Mucolipin-1 (Homo sapiens), Q9GZU1. TRPML1-expressing cells, Ca2+ dye fluorescence, FDSS. activation, % (test concentration not listed). 410,000 compounds, 0.12% hits. AID 624414, 2012; in the data active means activation above about 50%; inconclusive means mostly about 30% to 49%; further: 0% is about no effect
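Calcium fluorescence on an FDSS kinetic reader gave the read-out. Tet-induced TRPML1-DL cells were plated overnight, dye-loaded (Ca8 with quencher, 45-90 min, room temperature, dark), then read 110 s after compound addition, and again 110 s after 4uM final 54-4 (EC80).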
GLP-1R agonist: qHTS of GLP-1 Receptor Agonists; Glucagon-like peptide 1 receptor (Homo sapiens), P43220; HEK293 GLP-1R CRE-luciferase, luminescence, 4-6 h; cells express a hypersensitive GLP-1R form; Potency, µM (series often up to 45.6 µM), for inactives: at the top dose activation, hits mostly activators; 380,000 compounds, 0.007% hits; AID 624172, 2012; further: potency means the concentration at half of the fitted maximal effect; % of control where 0% means no effect
Numbers without * were called inactive; i = inactive; ? = inconclusive; / = not tested or not shown. Unless noted, the call rests on the fitted dose curve; in most records, active means well fitted curve in the direction sought with a large enough effect; inconclusive means small, poorly fitted or top-dose-only effect, or another doubt; inactive means no such curve, though single readings can be large; an effect the other way counts as inactive or inconclusive.

SMILES	GLP1R cytotox	GLP-1R inv ag	TRPML1 blocker	TRPML1 ag	GLP-1R agonist
CCN(CC(=O)Nc1cc(S(=O)(=O)N2CCCCC2)ccc1Cl)Cc1ccccc1	8.8%	5.62µM*	12.7	-0.8	2.7%
COc1ccc(CCC(=O)NCC23CC4CC(CC(C4)C2)C3)cc1	-5.4%	6.31µM*	10.7	0.7	0.4%
COc1cc(CN2CCCC(C(=O)c3ccc4c5c(cccc35)CC4)C2)cc(OC)c1O (configuration not stated)	-16.0%	11.2µM*	8.7	1.2	4.4%
O=C(Cc1cccc(C(F)(F)F)c1)NCC(c1ccco1)N1CCCCC1 (configuration not stated)	-2.1%	?	7.0	0.5	2.5%
COc1ccc(C(=O)C2CCCN(Cc3ccc4nonc4c3)C2)cc1OC (configuration not stated)	1.6%	2.6%	7.1	1.2	8.3%
Cc1onc(-c2ccc(Cl)cc2Cl)c1-c1csc(COc2ccccc2)n1	13.0%	2.82µM*	12.7	2.9	4.9%
Cc1ccc(C(=O)NCC2CCCN2S(=O)(=O)c2ccc(C)cc2)cc1 (configuration not stated)	-7.8%	?	1.5	2.9	13.1%
COc1ccc(C(=O)Oc2c(Sc3ccc(Cl)cc3)c(C)nn2C(C)(C)C)cc1OC	-7.9%	-12.4%	-5.3	0.2	/
COc1ccc(CCNc2ncnc3c2c(-c2ccccc2)cn3-c2cccc(Cl)c2)cc1OC	-6.5%	10µM*	-3.2	73.9*	/
CC1CCN(CC(=O)Nc2ccccc2-c2ccccc2)CC1	4.2%	0.0%	-5.7	-0.2	5.8%
CNC(=O)c1cn(-c2ccc(Cl)cc2)c(=O)c2ccccc12	-18.9%	-13.6%	13.3	2.3	2.5%
COc1ccc(NS(=O)(=O)c2cc(C)ccc2OC)cc1OC	-11.3%	4.7%	11.9	-0.1	-1.4%
Cc1c(Cl)cccc1NC(=O)CC(c1ccc(F)cc1)N1Cc2ccccc2C1=O (configuration not stated)	-14.8%	?	18.0	3.1	/
Cc1ccc(SCC(=O)N2c3ccccc3Sc3ccccc32)cc1	21.5%	7.94µM*	-3.5	0.8	1.6%
CN(C)c1ccc(C=NC2CCc3ccccc32)cc1 (configuration not stated)	/	/	/	4.5	/
O=S(=O)(c1ccccc1Br)N1CCN(c2nc(-c3ccccc3)nc3ccccc23)CC1	/	/	/	-0.6	/
COc1cc(OC)c(/C=C/c2ccc3ccccc3[n+]2C)c(OC)c1	/	/	/	3.4	/
Cc1cccc(-n2cc(CN3CCN(Cc4nccn4C)CC3)c(-c3cccc(F)c3)n2)c1	?	4.47µM*	-1.9	0.8	13.9%
Cc1ccc(S(=O)(=O)N(CC(=O)Nc2cccnc2)c2cccc(Br)c2)cc1	0.0%	4.47µM*	-3.7	2.2	3.8%
CC(C1CC1)N(Cc1ccccc1)C(=S)Nc1cccc(C(F)(F)F)c1 (configuration not stated)	-8.5%	10µM*	0.4	-0.3	1.1%
CCN(c1ccccc1)S(=O)(=O)c1ccc(OC)c(NC(=O)Cc2ccccc2OC)c1	-12.3%	10µM*	19.9	1.8	3.8%
CCCCCNC(=O)c1cccc(S(=O)(=O)N2CC3(C)CC2CC(C)(C)C3)c1 (configuration not stated)	-10.3%	6.31µM*	-10.9	0.4	2.2%
CCn1c(CN2CCN(Cc3ccc(C)cc3)C(CCO)C2)nc2ccccc21 (configuration not stated)	-0.8%	6.31µM*	12.1	0.2	-3.2%
CCCCNC(=O)COC(=O)c1c2c(nc3ccccc13)/C(=C\c1cccs1)CC2	i	6.31µM*	-5.9	1.1	13.2%
CCN1CCN(Cc2ccc(NC(=O)Nc3ccc(SC)cc3)cc2)CC1	?	7.94µM*	-12.3	0.4	14.3%
